This passage reports growth results from PubChem BioAssay (NCI).

Values joined by “and” are separate entries in the source; they are usually repeats but may differ in a detail not shown here. Equal values may be shown once. About 83,000 compounds went through this panel and 20% of them were active in at least one assay; those are over-represented in the sample as a whole.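 Testing used 96-well plates and a 48-hour single-concentration exposure. Example: -40 means 40% of the starting cells died.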 Active and inactive are the calls of the source. The calls were made as follows: active = growth percent below 10; inactive = the rest.

Test systems include SR leukemia; OVCAR-8 ovarian; OVCAR-5 ovarian; OVCAR-4 ovarian; SK-OV-3 ovarian; IGROV1 ovarian; OVCAR-3 ovarian; HS 578T breast; NCI/ADR-RES ovarian; T-47D breast; BT-549 breast; MDA-MB-435 melanoma; SW-620 colon; MCF7 breast; HCT-116 colon; HCC-2998 colon; KM12 colon; RPMI-8226 leukemia.
Holding throughout (assay): NCI-60 one-dose screen, 48 h (100 = growth as untreated, 0 = no growth, -100 = all killed)
What all share (details): 10 µM unless noted

For the compound `O=C(O)CCCCc1ccc([N+](=O)[O-])cc1`, the growth with SR leukemia is 105% (inactive) and 89.5% (inactive); in the assay with OVCAR-8 ovarian it was 114% (inactive) and 102% (inactive); in the assay on OVCAR-5 ovarian, 116% (inactive) and 89.9% (inactive); in the assay with OVCAR-4 ovarian it was 101% (inactive) and 106% (inactive); in the assay with SK-OV-3 ovarian it was 109% (inactive) and 106% (inactive); with IGROV1 ovarian it was 98.1% (inactive) and 95.9% (inactive). For the same compound, the growth in the assay with OVCAR-3 ovarian was 106% (inactive) and 121% (inactive); in the assay with HS 578T breast it was 127% (inactive) and 104% (inactive); in the assay with NCI/ADR-RES ovarian, 101% (inactive) and 107% (inactive); with T-47D breast, 102% (inactive) and 107% (inactive); with BT-549 breast it was 100% (inactive); in the assay on MDA-MB-435 melanoma it was 111% (inactive) and 113% (inactive). The growth in the assay with SW-620 colon is 96.4% (inactive) and 116% (inactive); in the assay on MCF7 breast, 92.4% (inactive) and 98.2% (inactive); in the assay on HCT-116 colon, 103% (inactive) and 102% (inactive); in the assay on HCC-2998 colon, 106% (inactive) and 94.9% (inactive); in the assay with KM12 colon, 91.1% (inactive) and 108% (inactive).

Take `O=C(Oc1cccc(OC(=O)c2ccccc2)c1)c1ccccc1`: the growth was 94.4% (inactive) with SR leukemia; 110% (inactive) in the assay on OVCAR-8 ovarian; 92.7% (inactive) and 102% (inactive) with OVCAR-5 ovarian; 97.3% (inactive) and 92.1% (inactive) in the assay on OVCAR-4 ovarian; 126% (inactive) and 97.4% (inactive) with SK-OV-3 ovarian; 109% (inactive) in the assay on IGROV1 ovarian. For the same compound, the growth in the assay on OVCAR-3 ovarian is 76.3% (inactive) and 101% (inactive); with NCI/ADR-RES ovarian, 95.5% (inactive) and 97.7% (inactive); with T-47D breast, 102% (inactive); in the assay on BT-549 breast it was 112% (inactive) and 90.8% (inactive); in the assay with MDA-MB-435 melanoma, 113% (inactive) and 99.8% (inactive); in the assay with SW-620 colon, 85.8% (inactive) and 103% (inactive). Besides, the growth is 78.7% (inactive) and 107% (inactive) in the assay with MCF7 breast; 89.2% (inactive) and 93.9% (inactive) in the assay on HCT-116 colon; 96.3% (inactive) and 102% (inactive) in the assay with HCC-2998 colon; 87.9% (inactive) in the assay on KM12 colon.

On to `CN(C)c1ccc(C(Cc2ccc3ccccc3n2)Cc2ccc3ccccc3n2)cc1`, for which the growth with SR leukemia was 39.5% (inactive) and 71% (inactive); in the assay on OVCAR-8 ovarian, 46.5% (inactive) and 91.9% (inactive); with OVCAR-5 ovarian it was 58.7% (inactive) and 88.9% (inactive); in the assay with OVCAR-4 ovarian, 45.5% (inactive) and 79.8% (inactive); in the assay on SK-OV-3 ovarian, 77.5% (inactive) and 99.6% (inactive); with IGROV1 ovarian, 36% (inactive) and 90.3% (inactive). Besides, the growth in the assay with OVCAR-3 ovarian was 55.2% (inactive) and 79.8% (inactive); with HS 578T breast, 70% (inactive) and 93% (inactive); in the assay on NCI/ADR-RES ovarian it was 37.5% (inactive) and 76.3% (inactive); with T-47D breast, 34.7% (inactive) and 74.4% (inactive); with BT-549 breast, -3.35% (active) and 93.1% (inactive); with MDA-MB-435 melanoma, 32.7% (inactive) and 87.1% (inactive). Besides, the growth is 48.1% (inactive) and 79.3% (inactive) in the assay on SW-620 colon; 40.8% (inactive) and 68% (inactive) in the assay on MCF7 breast; 15.4% (inactive) and 51.6% (inactive) in the assay on HCT-116 colon; 35% (inactive) and 91.1% (inactive) with HCC-2998 colon; 42.1% (inactive) and 81% (inactive) in the assay on KM12 colon.

`CC(=O)c1ccc2c(c1)N(CCCN1CCN(CCO)CC1)c1ccccc1S2`: the growth in the assay with SR leukemia is -30.2% (active); in the assay on RPMI-8226 leukemia it was 77.6% (inactive) and 10.7% (inactive); with OVCAR-8 ovarian, 82.5% (inactive) and 72.9% (inactive); in the assay on OVCAR-4 ovarian, 101% (inactive) and 49.8% (inactive); with SK-OV-3 ovarian, 152% (inactive) and 50.5% (inactive); in the assay on OVCAR-3 ovarian, 103% (inactive) and 40.7% (inactive). The growth is 87.6% (inactive) and -20.1% (active) with HS 578T breast; 95.6% (inactive) and 45.8% (inactive) with NCI/ADR-RES ovarian; 160% (inactive) and 37.8% (inactive) in the assay on T-47D breast; 88.1% (inactive) and 44.6% (inactive) with BT-549 breast; 84.1% (inactive) and -67% (active) with MDA-MB-435 melanoma; 95% (inactive) and -52.1% (active) in the assay on SW-620 colon. Also, the growth in the assay with MCF7 breast was 79.2% (inactive) and -31.2% (active); in the assay on HCT-116 colon, 83.9% (inactive) and -11.8% (active); in the assay on HCC-2998 colon it was 102% (inactive) and -55.5% (active); in the assay with KM12 colon it was 105% (inactive) and 2.29% (active).

For the compound `CC1CCCc2sc3nc(NNC(=O)c4cnccn4)n(-c4ccccc4)c(=O)c3c21` (stereo unspecified), the growth was 1.65% (active) and 26.4% (inactive) in the assay on SR leukemia; 24.4% (inactive) and 11.4% (inactive) in the assay with RPMI-8226 leukemia; 12% (inactive) and 9.28% (active) in the assay with OVCAR-8 ovarian; 17% (inactive) and -9.04% (active) with SK-OV-3 ovarian; 16.9% (inactive) and 14.1% (inactive) with IGROV1 ovarian; 0.919% (active) and -3.1% (active) with OVCAR-3 ovarian. Besides, the growth is 49.1% (inactive) and 38.1% (inactive) with HS 578T breast; 3.02% (active) and 5.41% (active) in the assay with NCI/ADR-RES ovarian; 10.9% (inactive) and 3.31% (active) in the assay with T-47D breast; 12.8% (inactive) with BT-549 breast; 27.9% (inactive) and 21.5% (inactive) in the assay with MDA-MB-435 melanoma; 23.7% (inactive) and 19.7% (inactive) with SW-620 colon. Moreover, the growth is 6.57% (active) and 0.695% (active) in the assay with MCF7 breast; 7.09% (active) and -13.3% (active) in the assay with HCT-116 colon; 34.2% (inactive) and 40.9% (inactive) in the assay with HCC-2998 colon; 20% (inactive) and 19.2% (inactive) with KM12 colon.

Consider `O=C1c2ccccc2C(=O)N1/N=C/c1ccc2c(c1)OCO2`, for which the growth is 82% (inactive) with SR leukemia; 100% (inactive) with OVCAR-8 ovarian; 93.1% (inactive) in the assay on OVCAR-5 ovarian; 113% (inactive) with OVCAR-4 ovarian; 97.5% (inactive) in the assay on SK-OV-3 ovarian; 101% (inactive) in the assay on IGROV1 ovarian. The growth in the assay on OVCAR-3 ovarian is 108% (inactive); in the assay with HS 578T breast it was 78.7% (inactive); in the assay on NCI/ADR-RES ovarian, 110% (inactive); in the assay with T-47D breast, 99.9% (inactive); in the assay on BT-549 breast it was 97.2% (inactive); in the assay with MDA-MB-435 melanoma it was 114% (inactive). Besides, the growth with SW-620 colon was 107% (inactive); in the assay on MCF7 breast, 91.3% (inactive); in the assay with HCT-116 colon, 95% (inactive); with HCC-2998 colon, 116% (inactive); with KM12 colon, 113% (inactive).

Regarding `Nc1ncnc2c1ncn2C1CC(O)C(CO)O1` (stereo unspecified), the growth with SR leukemia is 110% (inactive) and 95% (inactive); in the assay on OVCAR-8 ovarian, 102% (inactive) and 109% (inactive); in the assay on OVCAR-5 ovarian it was 103% (inactive) and 116% (inactive); in the assay on OVCAR-4 ovarian, 113% (inactive) and 107% (inactive); in the assay with SK-OV-3 ovarian, 105% (inactive) and 110% (inactive); in the assay on IGROV1 ovarian, 116% (inactive). The growth in the assay on OVCAR-3 ovarian is 127% (inactive) and 109% (inactive); in the assay with HS 578T breast, 107% (inactive) and 153% (inactive); in the assay with NCI/ADR-RES ovarian it was 104% (inactive) and 113% (inactive); with T-47D breast, 112% (inactive) and 99.1% (inactive); in the assay on SW-620 colon it was 115% (inactive) and 105% (inactive); in the assay on MCF7 breast it was 96.1% (inactive) and 97.1% (inactive). Besides, the growth is 103% (inactive) and 100% (inactive) in the assay on HCT-116 colon; -17.3% (active) and 119% (inactive) with HCC-2998 colon; 114% (inactive) and 107% (inactive) with KM12 colon.

Regarding `OCCN1CCN(CCO)CC1`, the growth with SR leukemia was 99.5% (inactive) and 117% (inactive) and 98.8% (inactive); in the assay on RPMI-8226 leukemia it was 100% (inactive) and 95.5% (inactive); in the assay with OVCAR-8 ovarian, 101% (inactive) and 97.4% (inactive); with OVCAR-4 ovarian, 124% (inactive) and 97.7% (inactive); in the assay with SK-OV-3 ovarian, 104% (inactive) and 106% (inactive) and 109% (inactive); with IGROV1 ovarian, 113% (inactive) and 90.8% (inactive) and 112% (inactive). The growth is 119% (inactive) and 108% (inactive) and 109% (inactive) with OVCAR-3 ovarian; 106% (inactive) and 98.7% (inactive) and 112% (inactive) with HS 578T breast; 100% (inactive) and 94% (inactive) and 120% (inactive) with NCI/ADR-RES ovarian; 89.8% (inactive) and 86% (inactive) and 118% (inactive) with T-47D breast; 113% (inactive) and 99.8% (inactive) and 115% (inactive) in the assay with MDA-MB-435 melanoma; 99.5% (inactive) and 103% (inactive) in the assay on SW-620 colon. Besides, the growth is 95.5% (inactive) and 95.1% (inactive) and 107% (inactive) in the assay with MCF7 breast; 104% (inactive) and 87.9% (inactive) and 98.8% (inactive) in the assay on HCT-116 colon; 102% (inactive) and 95.7% (inactive) and 107% (inactive) in the assay on HCC-2998 colon; 108% (inactive) and 96.8% (inactive) and 109% (inactive) in the assay on KM12 colon.

In the case of `COC(=O)[C@H]1CCCN1C(=O)C1CCCN1C(=O)[C@@H](Cc1ccccc1)NC(=S)Nc1cc(C(F)(F)F)cc(C(F)(F)F)c1` (stereo partly specified), the growth in the assay with SR leukemia was 95.2% (inactive) and 67.5% (inactive); with RPMI-8226 leukemia, 109% (inactive) and 66.2% (inactive); in the assay on OVCAR-8 ovarian, 100% (inactive) and 87% (inactive); in the assay on OVCAR-4 ovarian, 104% (inactive) and 80.7% (inactive); in the assay with SK-OV-3 ovarian it was 128% (inactive) and 109% (inactive); in the assay on IGROV1 ovarian, 123% (inactive) and 69.8% (inactive). Also, the growth with OVCAR-3 ovarian is 111% (inactive) and 77.1% (inactive); in the assay with HS 578T breast, 105% (inactive) and 98.2% (inactive); in the assay with NCI/ADR-RES ovarian it was 109% (inactive) and 93.9% (inactive); in the assay on T-47D breast it was 105% (inactive) and 69.1% (inactive); with SW-620 colon it was 104% (inactive) and 89% (inactive); in the assay on MCF7 breast it was 99.2% (inactive) and 86.3% (inactive). Besides, the growth with HCT-116 colon is 112% (inactive) and 65.5% (inactive); in the assay on HCC-2998 colon, 108% (inactive) and 112% (inactive); in the assay on KM12 colon, 111% (inactive) and 96.5% (inactive).

For the compound `O=C1NC(=O)C2(CCc3ccccc32)N1` (stereo unspecified), the growth was 111% (inactive) and 95.6% (inactive) with SR leukemia; 106% (inactive) and 95.6% (inactive) in the assay on RPMI-8226 leukemia; 110% (inactive) and 102% (inactive) with OVCAR-8 ovarian; 114% (inactive) and 101% (inactive) in the assay on SK-OV-3 ovarian; 119% (inactive) and 106% (inactive) in the assay on IGROV1 ovarian; 99.5% (inactive) and 114% (inactive) in the assay on OVCAR-3 ovarian. The growth in the assay with HS 578T breast was 121% (inactive); with NCI/ADR-RES ovarian it was 109% (inactive) and 92.5% (inactive); in the assay on T-47D breast, 92.8% (inactive) and 94.4% (inactive); with BT-549 breast, 115% (inactive) and 98.1% (inactive); in the assay with MDA-MB-435 melanoma, 107% (inactive) and 129% (inactive); in the assay on SW-620 colon it was 117% (inactive). Besides, the growth in the assay on MCF7 breast was 92.9% (inactive) and 110% (inactive); with HCT-116 colon, 113% (inactive) and 96.3% (inactive); with HCC-2998 colon, 103% (inactive); in the assay with KM12 colon, 100% (inactive) and 109% (inactive).
